About 83,000 compounds went through this panel and 20% of them were active in at least one assay; those are over-represented in the sample as a whole.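 Note: values are percent growth. 100 is the growth of untreated cells, values between 100 and 0 indicate rising inhibition; between -100 and 0 indicates cell death.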 Calls of active or inactive are those of the source. Rule for the calls: active = growth percent below 10; inactive = the rest.
Assays:
Assay in all cases: NCI-60 one-dose screen, 48 h (100 = growth as untreated, 0 = no growth, -100 = all killed)
Conditions in all cases: 10 µM unless noted
HT29 colon = tested on: HT29 colon
SNB-19 CNS = tested on: SNB-19 CNS
U251 CNS = tested on: U251 CNS
PC-3 prostate = tested on: PC-3 prostate
SK-MEL-5 melanoma = tested on: SK-MEL-5 melanoma
UACC-62 melanoma = tested on: UACC-62 melanoma
LOX IMVI melanoma = tested on: LOX IMVI melanoma
SK-MEL-2 melanoma = tested on: SK-MEL-2 melanoma
EKVX NSCLC = tested on: EKVX NSCLC
SN12C renal = tested on: SN12C renal
TK-10 renal = tested on: TK-10 renal
ACHN renal = tested on: ACHN renal
CAKI-1 renal = tested on: CAKI-1 renal
A498 renal = tested on: A498 renal
CCRF-CEM leukemia = tested on: CCRF-CEM leukemia
MOLT-4 leukemia = tested on: MOLT-4 leukemia
SR leukemia = tested on: SR leukemia
SK-MEL-28 melanoma = tested on: SK-MEL-28 melanoma
UO-31 renal = tested on: UO-31 renal
SNB-75 CNS = tested on: SNB-75 CNS

Measured: growth

O=C1N(C2CCCCC2)C(=O)N1C1CCCCC1
active: PC-3 prostate -3% | SK-MEL-2 melanoma -7.37% | TK-10 renal 8.07% | A498 renal -11.9% | CCRF-CEM leukemia 4.67%
inactive: HT29 colon 44.9% | SNB-19 CNS 68.6% | U251 CNS 48% | SK-MEL-5 melanoma 16.9% | UACC-62 melanoma 38.9% | LOX IMVI melanoma 31% | EKVX NSCLC 51.3% | SN12C renal 49.9% | ACHN renal 11.4% | CAKI-1 renal 28.7% | MOLT-4 leukemia 15.7% | SR leukemia 46.6%

COc1cc(C2CC(c3ccc(C)cc3)=NN2C(C)=O)ccc1Oc1ccnc2cc(Cl)ccc12 (stereo not drawn)
inactive: HT29 colon 77.1% | SNB-19 CNS 58.1% | U251 CNS 14.7% | SK-MEL-5 melanoma 91.1% | UACC-62 melanoma 72.5% | LOX IMVI melanoma 65.6% | SK-MEL-28 melanoma 108% | SK-MEL-2 melanoma 60.6% | EKVX NSCLC 63.3% | SN12C renal 77.5% | UO-31 renal 61.6% | TK-10 renal 11.1% | ACHN renal 32.2% | CAKI-1 renal 58.1% | A498 renal 64.3% | CCRF-CEM leukemia 74.5% | MOLT-4 leukemia 86.8% | SR leukemia 35.1%

COc1ccc2c(c1)[nH]c(=O)c1c3cc(OC)c(OC)cc3cn21
inactive: SNB-75 CNS 72% | SNB-19 CNS 31.3% | UACC-62 melanoma 48.9% | SK-MEL-28 melanoma 61.1% | SN12C renal 35.6% | UO-31 renal 35.1% | TK-10 renal 27.1% | ACHN renal 24.7% | A498 renal 34.4% | SR leukemia 64.9%
active: U251 CNS -22.4% | PC-3 prostate -90.8% | SK-MEL-5 melanoma -6.64% | LOX IMVI melanoma 9.3% | SK-MEL-2 melanoma 6.58% | CAKI-1 renal -9.25% | CCRF-CEM leukemia -83.5% | MOLT-4 leukemia 7.2%

COc1ccc(C2CC(c3ccc(OC)c(OC)c3)=NN2C(=O)c2cc(OC)c(OC)c(OC)c2)cc1 (stereo not drawn)
inactive: SNB-19 CNS 38.9% | U251 CNS 26% | PC-3 prostate 30.5% | UACC-62 melanoma 41.9% | LOX IMVI melanoma 36.1% | SK-MEL-2 melanoma 12.6% | SN12C renal 41.5% | UO-31 renal 21.1% | TK-10 renal 18.4% | ACHN renal 48.7% | CAKI-1 renal 12.1% | CCRF-CEM leukemia 24.3% | MOLT-4 leukemia 47.1% | SR leukemia 20.6%
active: HT29 colon -1.1% | SK-MEL-5 melanoma 5.8%

C[C@]12C[C@H](O)[C@H]3[C@@H](CCC4=CC(=O)CC[C@@]43C)[C@@H]1CC[C@@H]2C(=O)CO
inactive: SNB-75 CNS 78.5% | SNB-19 CNS 95.6% | U251 CNS 93.5% | PC-3 prostate 97.3% | SK-MEL-5 melanoma 91% | UACC-62 melanoma 91.4% | LOX IMVI melanoma 97.7% | SK-MEL-28 melanoma 102% | SK-MEL-2 melanoma 93.4% | EKVX NSCLC 80.7% | SN12C renal 79.9% | UO-31 renal 89.6% | TK-10 renal 108% | ACHN renal 95.8% | CAKI-1 renal 101% | A498 renal 43.5% | CCRF-CEM leukemia 78.1% | MOLT-4 leukemia 116% | SR leukemia 111%

O=Cc1c[nH]c2ccc(NC(=O)OCc3ccccc3)cc12
active: SK-MEL-2 melanoma -19.1%
inactive: SNB-75 CNS 87.1% | SNB-19 CNS 89% | U251 CNS 78.8% | PC-3 prostate 48.6% | SK-MEL-5 melanoma 99.1% | UACC-62 melanoma 90.4% | LOX IMVI melanoma 105% | SK-MEL-28 melanoma 145% | EKVX NSCLC 106% | SN12C renal 90.3% | UO-31 renal 106% | TK-10 renal 88.1% | ACHN renal 108% | A498 renal 231% | CCRF-CEM leukemia 83.8% | MOLT-4 leukemia 152% | SR leukemia 80.4%

CC(=O)Oc1ccc(C2OC(c3ccc4ccccc4c3OC(C)=O)=NN2C(C)=O)c(OC(C)=O)c1 (stereo not drawn)
active: SK-MEL-5 melanoma -9.16% | UACC-62 melanoma -11.8% | LOX IMVI melanoma 4.67% | UO-31 renal 7.69% | CCRF-CEM leukemia 7.23% | MOLT-4 leukemia 2.64%
inactive: HT29 colon 27.2% | SNB-19 CNS 36.9% | U251 CNS 13.2% | PC-3 prostate 24.5% | SK-MEL-28 melanoma 37.9% | SK-MEL-2 melanoma 13% | SN12C renal 21.8% | TK-10 renal 34.4% | ACHN renal 21.2% | CAKI-1 renal 18.7% | A498 renal 35%

COc1ccc2nc(-c3ccc(-n4cncc4-c4ccc(OC)c(N)c4)cc3)sc2c1
inactive: HT29 colon 96.8% | SNB-19 CNS 98.6% | U251 CNS 105% | PC-3 prostate 84.6% | SK-MEL-5 melanoma 105% | UACC-62 melanoma 101% | LOX IMVI melanoma 113% | SK-MEL-28 melanoma 106% | SK-MEL-2 melanoma 112% | EKVX NSCLC 109% | SN12C renal 111% | UO-31 renal 70.1% | TK-10 renal 114% | ACHN renal 103% | CAKI-1 renal 106% | CCRF-CEM leukemia 95.6% | MOLT-4 leukemia 66.3% | SR leukemia 69.3%

CN1C(=O)/C(=C/c2nc(-c3cccc(F)c3)n3ccccc23)c2ccccc21
inactive: HT29 colon 89% | SNB-19 CNS 76.8% | U251 CNS 56.7% | SK-MEL-5 melanoma 64% | UACC-62 melanoma 71.3% | LOX IMVI melanoma 48.8% | SK-MEL-28 melanoma 89.1% | SK-MEL-2 melanoma 68.2% | SN12C renal 85.9% | UO-31 renal 89.8% | TK-10 renal 61.7% | ACHN renal 39.9% | CAKI-1 renal 68% | CCRF-CEM leukemia 88.9% | MOLT-4 leukemia 71.6% | SR leukemia 60.5%

COc1ccc(-c2cncn2-c2ccc(-c3nc4cc(OC)c(OC)c(OC)c4s3)cc2)cc1N
inactive: HT29 colon 43.7% | SNB-19 CNS 72.1% | U251 CNS 56.3% | PC-3 prostate 30.1% | SK-MEL-5 melanoma 26.9% | UACC-62 melanoma 53.7% | LOX IMVI melanoma 62.4% | SK-MEL-28 melanoma 78.5% | EKVX NSCLC 58.4% | SN12C renal 72.4% | UO-31 renal 16.1% | TK-10 renal 83.3% | ACHN renal 59.6% | CAKI-1 renal 30.4% | CCRF-CEM leukemia 45.9% | MOLT-4 leukemia 40% | SR leukemia 43.4%
active: SK-MEL-2 melanoma 7.6%

NC(N)=NN=c1c(=O)c2ccccc2c1=O
inactive: U251 CNS 72.1% | PC-3 prostate 78% | UACC-62 melanoma 103% | SK-MEL-28 melanoma 80% | SK-MEL-2 melanoma 118% | EKVX NSCLC 118% | SN12C renal 16.3% | UO-31 renal 64.8% | TK-10 renal 110% | ACHN renal 78% | CAKI-1 renal 104% | A498 renal 78.1%
active: HT29 colon -49.4% | LOX IMVI melanoma -44.9% | CCRF-CEM leukemia -27.9% | MOLT-4 leukemia -33.1%

Cc1c(C(N)=O)sc2c1C(=O)N(Cc1ccccc1)C1=NN=C(c3ccc(Cl)cc3)CN12
inactive: HT29 colon 34.9% | SNB-19 CNS 52.8% | U251 CNS 29.9% | SK-MEL-5 melanoma 57% | UACC-62 melanoma 25.4% | LOX IMVI melanoma 17.2% | SK-MEL-28 melanoma 72.8% | SK-MEL-2 melanoma 66.8% | EKVX NSCLC 62.7% | SN12C renal 61.5% | UO-31 renal 26.3% | TK-10 renal 59.4% | ACHN renal 21.9% | CAKI-1 renal 18.6% | A498 renal 105%

CCCCCCCCCCCCCCCCCc1nccn1CCO
active: LOX IMVI melanoma -44.4%
inactive: HT29 colon 13.6% | SNB-19 CNS 66.9% | U251 CNS 33.7% | PC-3 prostate 55.9% | SK-MEL-5 melanoma 70.4% | UACC-62 melanoma 92.4% | SK-MEL-2 melanoma 82.2% | SN12C renal 52.2% | UO-31 renal 47.5% | TK-10 renal 112% | ACHN renal 63.7% | A498 renal 72.5% | CCRF-CEM leukemia 79.7% | MOLT-4 leukemia 65.6%

COc1ccc(C2CC(c3ccc(OC)c(OC)c3)=NN2C(=O)c2cc(OC)c(OC)c(OC)c2)c(OC)c1 (stereo not drawn)
inactive: HT29 colon 59.9% | SNB-19 CNS 91.8% | U251 CNS 80.6% | PC-3 prostate 64.3% | SK-MEL-5 melanoma 42% | UACC-62 melanoma 58% | LOX IMVI melanoma 56.6% | SK-MEL-28 melanoma 80.2% | SK-MEL-2 melanoma 68.2% | EKVX NSCLC 86.7% | SN12C renal 91.3% | UO-31 renal 42.2% | TK-10 renal 87.7% | ACHN renal 65.2% | CAKI-1 renal 34.6% | CCRF-CEM leukemia 92.9% | MOLT-4 leukemia 106% | SR leukemia 48.7%

C/C(=N\N1CC(=O)NC1=O)c1ccc([N+](=O)[O-])o1
inactive: SNB-75 CNS 96.4% | SNB-19 CNS 99.3% | U251 CNS 102% | PC-3 prostate 93.8% | SK-MEL-5 melanoma 93.4% | UACC-62 melanoma 83.2% | LOX IMVI melanoma 67.5% | SK-MEL-28 melanoma 117% | SK-MEL-2 melanoma 106% | EKVX NSCLC 90.8% | SN12C renal 102% | UO-31 renal 85.1% | TK-10 renal 105% | ACHN renal 105% | CAKI-1 renal 109% | A498 renal 76.7% | CCRF-CEM leukemia 106% | MOLT-4 leukemia 99.5% | SR leukemia 95.9%
